# In the library only some 9.1% were active in any assay of this set; here they are far more common.
# M1 antagonist = M1 muscarinic receptor (rat) antagonism. CHO-M1 cells, Fluo-4 calcium, ACh EC80 antagonist mode; stronger effect = lower value. hit rate 3.4% among 64,000. P08482. B-score at 10 µM;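 active = calcium fluorescence response, raw or row-and-column corrected B-score, differing from the plate sample mean either way at a set confidence level, mostly lower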
# mHtt clearance = mutant huntingtin protein clearance; HeLa Exon1htt(103Q)mCFP, aggregate imaging; zero = plate's median compound well; inhibition, % at 1.5 µM; hit rate 0.42% among 47,000;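 active = inhibition of aggregate fluorescence above about 70%, also judged a hit by eye on the cell image, limit read from the data, passing the limit was not always enough; inconclusive = no rule stated for this call; inactive = not judged a hit on image review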;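 also: cells exposed to compound for three days before fixation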
# D1 allo mod = D1 dopamine receptor (human) allosteric modulation; HEK293 D1, CRE-luciferase, dopamine EC30 potentiation; actives deviate in either direction; B-score at 10 µM; hit rate 5.9% among 58,000; AID 641;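 active = luminescence count or its row- and column-corrected plate score outside the 99.7% band of the plate's sample wells, on either side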
# M1 agonist = activates the M1 muscarinic receptor | hit rate 3% among 64,000 | B-score at 10 µM | CHO-M1 cells, Fluo-4 calcium fluorescence, agonist mode; stronger effect = higher value;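 active = fluorescence rise, raw or as B-score row- and column-corrected plate score, outside the 99.7% band of its plate's samples, either direction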
# M1 agonist conf = rat M1 muscarinic agonism, confirmation | CHO-M1 cells, Fluo-4 calcium fluorescence, agonist mode; actives lie on both sides | hit rate 19% among 1,700 | shares compounds with M1 agonist | AID 1488 | fluorescence change (max-min) at 10 µM;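 active = fluorescence change differs from the solvent-only DMSO control mean at a set confidence level in both duplicate runs; inconclusive = differs from solvent-only control mean in just one of two runs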;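 also: an EC20 dose of acetylcholine follows compound addition during the same imaging run; raw fluorescence intensity difference in instrument units with no normalization to controls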
# M4 ag counter = activates rat M4 receptor in counter-screen for M1 agonists. CHO M4/Gqi5 cells, Fluo-4 calcium fluorescence, agonist mode; actives lie on both sides. fluorescence change (max-min) at 10 µM. hit rate 9% among 1,700. shares compounds with M1 agonist;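 active = fluorescence change differing from the plate's solvent-only control wells at 99.7% confidence in both duplicates, whether higher or lower; inconclusive = differs from solvent controls in only one of two duplicates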
# Target sequence (P08485 whole entry, looked up): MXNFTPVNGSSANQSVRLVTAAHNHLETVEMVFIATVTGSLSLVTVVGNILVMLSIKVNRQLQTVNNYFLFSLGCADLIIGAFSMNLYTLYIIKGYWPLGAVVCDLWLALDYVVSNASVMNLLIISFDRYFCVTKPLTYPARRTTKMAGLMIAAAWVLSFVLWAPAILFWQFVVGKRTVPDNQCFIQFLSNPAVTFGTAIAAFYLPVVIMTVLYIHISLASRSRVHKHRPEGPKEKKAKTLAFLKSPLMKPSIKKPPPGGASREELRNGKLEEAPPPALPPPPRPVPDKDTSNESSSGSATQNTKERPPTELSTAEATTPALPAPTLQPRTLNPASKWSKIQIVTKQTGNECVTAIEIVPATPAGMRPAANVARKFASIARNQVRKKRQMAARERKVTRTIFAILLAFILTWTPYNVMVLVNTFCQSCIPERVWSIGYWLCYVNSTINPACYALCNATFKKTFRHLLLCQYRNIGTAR
# An asterisk follows results filed as active; i = inactive; ? = inconclusive; · = no result shown.
SMILES,M1 antagonist,mHtt clearance,D1 allo mod,M1 agonist,M1 agonist conf,M4 ag counter
CCCCOc1ccc(-c2nnc(-c3ccncc3)o2)cc1,-0.49,·,-0.042,2.7*,-18,?
O=c1c(O)c(-c2cccs2)oc2ccccc12,-1.6*,·,0.71,140*,696*,622*
Cc1ccccc1S(=O)(=O)Cc1ccc(C(=O)N2CCN(c3cccc(C)c3C)CC2)o1,-0.63,·,-4.3,9.7*,?,-31
Cc1nn(-c2ccccc2)c(C)c1C(=O)OC/C(O)=C(\C#N)c1nc2ccccc2[nH]1,0.65,·,-2.1,2.9*,-21*,-53
CC1(C)NC(=O)N(CC(O)COc2ccccc2C(=O)Nc2ccccc2)C1=O (configuration not stated),-2.4,·,·,5.4*,?,-42
CC(=O)c1cccc(NC(=O)Nc2ccc3c(c2)N(C)C(=O)CS3)c1,-0.99,·,·,3.2*,-8,?
Cc1ccc(O)c(NC(=O)c2cccc(NC(=O)c3ccco3)c2)c1,0.68,-34,·,2.6*,-26*,-53
COc1ccc(-c2nnc(SCc3nnc(-c4ccc(Cl)cc4)o3)n2-c2ccccc2)cc1,-0.0077,·,-0.047,-1.5,·,·
OC(COc1ccccc1Cl)CN1CCN(CC(O)COc2ccccc2Cl)CC1 (configuration not stated),-0.49,-45,-6.3*,5.2*,-13,?
COc1ccc(OC)c(-n2c(SCC(=O)NCc3ccco3)nnc2-c2c[nH]c3ccccc23)c1,0.22,65,-1.5,0.069,·,·
CCCn1c(SCC(=O)N2CCCC2)nc2c1c(=O)n(C)c(=O)n2C,-0.64,41,·,-0.81,·,·
c1ccc2c(-c3nc4ncccc4o3)cccc2c1,0.36,17,1.3,1.4,·,·
CCOc1cc(-c2ccc(N)c(OCC)c2)ccc1N,0.077,60,-0.36,36*,249*,211*
CCOC(=O)CSC(C)C(=O)Nc1nnc(C(C)C)s1 (configuration not stated),-0.16,·,-0.017,0.048,·,·
Cc1n[nH]c(C)c1S(=O)(=O)N(CC(=O)NC1CCCC1)c1ccc(C(C)C)cc1,-0.22,42,-0.024,3.9*,-19,-48
C=C(C)COc1ccc(-c2[nH]ncc2Oc2cccc(OC)c2)c(O)c1,-0.012,8,-0.43,0.51,·,·
Cn1c2ccccc2c2c(C(=O)NCC3CCCO3)cn(C3CCCC3)c(=O)c21 (configuration not stated),0.0061,·,0.87,8.8*,-9.8,-63
COc1cc2cc(C(c3nnnn3C3CCCC3)N(C)C3CCCCC3)c(=O)[nH]c2cc1OC (configuration not stated),0.84,-12,-1.1,0.35,·,·
Cc1ccc(C(=O)C2=C(O)C(=O)N(c3ncccn3)C2c2cccc(Cl)c2)o1 (configuration not stated),0.19,·,·,0.15,·,·
CC(C)OCCCNC(=O)Cn1nc(-c2ccccc2)ccc1=O,-0.013,·,-1.5,1.6,·,·
COC(=O)Nc1ccc(S(=O)(=O)N2c3ccccc3CCC2C)cc1 (configuration not stated),-1,·,-1.5,-0.016,·,·
Cc1cc(Cl)ccc1OCc1nc(-c2ccc(O)cc2)n[nH]1,0.79,·,0.73,4.4*,4.1,-13
CCCCN(CCCC)c1cc(C)nc(-c2ccccc2O)n1,·,15,·,·,·,·
CC1CCCCC1NC(=O)CSc1nnc(CN2CCOCC2)n1C (configuration not stated),1,·,0.52,13*,-8.8,-14
CCCNC(=S)N1CCC(NC(=O)C2CCCCC2)CC1,·,20,·,·,·,·
SMILES,M1 antagonist,mHtt clearance,D1 allo mod,M1 agonist,M1 agonist conf,M4 ag counter
COc1cc(N)ccc1Cc1ccc(N)cc1OC,1.1,11,-0.4,3.7*,-19,-27
COc1ccc(-c2noc(CCC(=O)NC3CCCCC3)n2)cc1OC,-1.3,38,-0.49,0.64,·,·
Cc1cc(NC(=O)COC(=O)c2cccc(S(=O)(=O)N3CCOCC3)c2)no1,-0.032,?,-0.31,-0.066,·,·
Cc1cccc(Cn2cnc3c(nnn3Cc3ccc(F)cc3)c2=O)c1,-0.35,·,1.5,-0.028,·,·
Cc1ccc(Cn2c(=N)c(C(=O)NCc3ccco3)cc3c(=O)n4ccccc4nc32)cc1,-2.3,·,-1.3,-1.2,·,·
Cn1c(CNC2CCCCC2)c(C#N)c2ccccc21,·,-24,·,·,·,·
O=C(NCc1cccs1)C1CCN(S(=O)(=O)c2cccc3cccnc23)CC1,-0.53,·,1.5,-0.94,·,·
C=CCNS(=O)(=O)c1ccc2nsnc2c1,0.83,·,-1,0.41,·,·
COc1ccccc1NC(=O)CN1CCC(n2c(C)nc3cc(F)ccc32)CC1,-0.09,-29,0.6,-2.6*,?,-58
COc1ccc(CN(Cc2cc3cccc(C)c3[nH]c2=O)C(=O)N(C)C)cc1,-1,·,-0.68,3.5*,-16,-49
O=C(Nc1ccc2nc(-c3ccco3)[nH]c2c1)c1ccco1,0.36,33,0.7,0.044,·,·
Cc1cc(NC(=O)COc2ncnc3sc(C)c(C)c23)no1,0.45,·,1,15*,-11,-16
COc1cc2[nH]c(=O)n(CCCCCC(=O)N3CCN(c4ccccn4)CC3)c(=O)c2cc1OC,0.38,·,2.5,7.2*,-10,-42
COc1ccc(Cl)cc1NC(=O)c1nc2nc(C)cc(C(F)F)n2n1,1.1,·,-0.0085,-0.44,·,·
CSc1nc(SCCO)c2sc3nc(-c4ccco4)c4c(c3c2n1)CC(C)(C)OC4,·,2,·,·,·,·
CCCn1nc(-c2ccccc2)c2nc3ccccc3nc21,0.5,-41,2,475*,492*,1201*
COC(=O)CSc1ccc2nnc(-c3ccc(OC)c(OC)c3)n2n1,-0.42,34,-0.14,-0.032,·,·
CN1CCN(C(=O)c2ccc(C3SCC(=O)N3Cc3ccco3)cc2)CC1 (configuration not stated),0.3,·,0.12,0.57,·,·
CCN(CC)c1ccc2cc(-c3nc4ccccc4n3C)c(=O)oc2c1,0.056,i,-0.017,65*,280*,400*
Cc1cc2cc(CCNC(=O)c3ccc(S(=O)(=O)N4CCOCC4)cc3)c(=O)[nH]c2cc1C,-1.9,·,-0.85,6.7*,?,-67
O=C(CCn1c(=S)[nH]c2ccccc2c1=O)N1CCN(c2ccccn2)CC1,-1.1,·,0.39,0.26,·,·
COc1ccc(CCNC(=O)C2CC(=O)N(C3CCCCCCC3)C2)cc1OC (configuration not stated),·,-39,·,·,·,·
Cc1nc2sc(C(c3cccs3)N3CCC(C(N)=O)CC3)c(O)n2n1 (configuration not stated),0.095,·,-1.5,0.046,·,·
O=C(CCCc1nc(-c2ccc(Cl)cc2)no1)N1CCOCC1,-0.65,20,-1.4,-2.5*,?,-90*
CCOC(=O)CNC(=O)CSc1nc(N)cc(N)n1,0.093,9,0.2,-0.53,·,·
O=c1cc(CNC2CCCCC2)c2ccccc2[nH]1,-0.2,29,-0.2,-3*,?,-48
COc1ccccc1NC(=O)CC1C(=O)NCCN1C(=O)Nc1ccc(Cl)c(Cl)c1 (configuration not stated),-0.28,-50,-0.077,-2.1*,?,?
CCOC(=O)C1CCCN(c2c(NCCc3ccc(S(N)(=O)=O)cc3)c(=O)c2=O)C1 (configuration not stated),-1.2,-24,·,2.3*,-11,-14
O=C1C2C3c4ccccc4C(c4ccccc43)C2C(=O)N1Cc1cccnc1 (configuration not stated),·,39,·,·,·,·

# Screening data from PubChem.
